Screens (PubChem)
This excerpt belongs to a sample that is enriched for hits.
Chlamy TAG – algal TAG accumulation induction. Chlamydomonas reinhardtii TAG, Nile Red fluorescence, 72 h. calls only at 10 µM (by protocol). 44,000 compounds, 0.84% hits. AID 1159537; call rule not given here;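 note: hits raise Nile Red signal meaning more stored TAG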
Active calls of the source: *; i = inactive; + = active, no number.

SMILES	Chlamy TAG
COc1cc(CN2CCN(Cc3ccc([N+](=O)[O-])cc3)CC2)cc(OC)c1	+
Cc1cc(C)c(OCCCCN2CCNCC2)c(C)c1	+
Cc1cccc(Cn2c(C(C)O)nc3ccccc32)c1 (stereo not drawn)	i
O=C(Nc1ncccn1)c1ccc([N+](=O)[O-])cc1	i
COc1ccc(CN(C)C2CCCCC2)cc1	+
CCN(CC)CCN(C)Cc1cccc(C)c1	i
Cc1cccc(NC(=O)c2cccc(I)c2)c1C	i
COc1cc(-c2ccc(NC(=O)c3ccco3)c(OC)c2)ccc1NC(=O)c1ccco1	+
COc1cc(CN2CCN(c3cccc(Cl)c3)CC2)cc(OC)c1O	i
O=C(Nc1ccc(F)cc1)c1ccccc1NC(=O)C1CCCN1S(=O)(=O)c1ccccc1 (stereo not drawn)	i
O=C(Nc1ccccc1C(=O)O)c1cccc(S(=O)(=O)Nc2cccc([N+](=O)[O-])c2)c1	i
O=C(c1ccncc1)N1CCN(Cc2cccc(Br)c2)CC1	i
C=CCNCCOc1ccccc1CC=C	i
CCOc1ccc(C(=O)CC2(O)C(=O)N(CC)c3ccccc32)cc1 (stereo not drawn)	i
CC(=O)c1cccc(NC(=O)c2cc(Br)ccc2Cl)c1	i
CC1CCCN(C2CCN(S(=O)(=O)c3ccc(F)cc3)CC2)C1 (stereo not drawn)	+
COc1ccc(OC)c(CN2CCN(Cc3ccc(OC)c(OC)c3)CC2)c1	i
COc1ccc(CNC23CC4CC(CC(C4)C2)C3)cc1OC	i
CC(C)(C)NS(=O)(=O)c1ccc2c(c1)OCCO2	i
Cc1ccc(-c2cc(N)n(CC3CCCCC3)n2)cc1	i
COc1ccc(CN2CCN(Cc3ccccc3)CC2)c(OC)c1OC	+
Cc1ccc(C(C)C)c(OCC(=O)O)c1	i
C=CCn1c(SCC(=O)O)nnc1-c1ccc([N+](=O)[O-])cc1	+
COc1cccc(C2C(C(=O)c3ccc(C)o3)=C(O)C(=O)N2CCCn2ccnc2)c1OC (stereo not drawn)	i
CCOc1ccc(C=C(C#N)c2nc(-c3ccc(OCC)cc3)cs2)cc1	i
SMILES	Chlamy TAG
O=C(COc1ccc(Cl)cc1Cl)NC1CCCC1	i
COc1ccc(OCCCOc2cccc(OC)c2)cc1	i
CN(Cc1ccc([N+](=O)[O-])cc1)C1CCCCC1	+
CCN1CCN(C/C=C/c2ccccc2)CC1	i
OC(Cc1ccccc1)c1ccccc1 (stereo not drawn)	i
C=CCn1c(=N)n(CC(O)c2cccc(Br)c2)c2ccccc21 (stereo not drawn)	i
Cc1c(NC(=O)c2c(O)c3ccccc3n(C)c2=O)c(=O)n(-c2ccccc2)n1C	i
Cc1cc(I)ccc1NC(=O)c1sc2ccccc2c1Cl	i
CN1CCN(Cc2ccc3c(c2)Cc2ccccc2-3)CC1	+
OC(COc1ccccc1Br)CN(C1CCCCC1)C1CCCCC1 (stereo not drawn)	i
COCCCN1C(=O)c2ccc(C(=O)Nc3cccc(Cl)c3C)cc2C1=O	i
O=S(=O)(c1ccc(Cl)cc1)n1cccn1	i
COc1ccc(NC(=O)C2=C(C)NC(=O)NC2c2ccc(O)cc2)cc1 (stereo not drawn)	i
O=C(ON1C(=O)c2ccccc2C1=O)c1ccccc1I	i
